Results: PubChem BioAssay (Tox21)
Several values for one entry are separate records, joined by “and”; a condition that tells them apart may be missing. Equal values may be shown once. Inconclusive results are not listed. A call without a number means that no potency is given here. Some structures have more than one record in an assay (separate samples or runs), and their calls can disagree. Activity calls are given as the source filed them. Unless noted, the call rests on the fitted dose curve; in most records, active means well fitted curve in the direction sought with a large enough effect in the repeat runs; inconclusive means weak or mixed curves; inactive means no such curve, though single readings can be large; an effect the other way counts as inactive or inconclusive.

Experiments:
[1] = qHTS assay to identify small molecule antagonists of the estrogen related receptor (ERR) signaling pathway from Tox21 library (AID 1224848); further: nearly all actives have a fitted effect of over 50% in size; further: potency means the concentration at half of the fitted maximal effect
Procedure, shortened: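 Cells: ERR line, 2,000/well; 6 h preincubation 37 C/5% CO2. Cpd in DMSO via pin tool; 18 h, 37 C. ONE-Glo, 30 min RT, luminescence.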

[2] = qHTS RealTime-Glo MT Cell Viability Assay in HepG2 cells - 24 hour (AID 1224867); further: nearly all actives have a fitted effect of over 50% in size
Procedure, shortened: (§1)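 HepG2 cells were seeded at 600 cells/well together with NanoLuc luciferase and a cell-permeant prosubstrate, preincubated 5 h at 37 C/5% CO2, then pin-dosed with compounds in DMSO. Nonlytic luminescence from viable cells was read at each time point.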

[3] = qHTS RealTime-Glo MT Cell Viability Assay in HEK293 cells - 32 hour (AID 1224868); further: nearly all actives have a fitted effect of over 50% in size; further: potency means the concentration at half of the fitted maximal effect
Procedure, shortened: (§2)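 HEK293 cells were seeded at 600 cells/well together with NanoLuc luciferase and cell-permeant prosubstrate, preincubated 5 h at 37 C/5% CO2, then given compound in DMSO by pintool. Luminescence from viable-cell prosubstrate reduction was read repeatedly over 40 h.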

[4] = A CellTox Green Cytotoxicity Assay to monitor cytotoxicity in HEK293 cells - 0 hour (AID 1224869); further: nearly all actives have a fitted effect of over 50% in size
Procedure, shortened: (§3)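 Nonlytic real-time cytotoxicity: HEK293 + CellTox Green reagent plated, 5 h preincubation, pintool compound addition (23 nL in DMSO), 37 C for 40 h, fluorescence measured at successive time points.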

[5] = qHTS RealTime-Glo MT Cell Viability Assay in HepG2 cells - 40 hour (AID 1224870); further: nearly all actives have a fitted effect of over 50% in size
Procedure, shortened: (§4)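 HepG2 cells mixed with RealTime-Glo MT reagents (NanoLuc plus cell-permeant prosubstrate) were seeded at 600 cells/well, incubated 5 h at 37 C/5% CO2, then pinned with compounds in DMSO; nonlytic luminescence tracked viability during 40 h treatment.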

[6] = A CellTox Green Cytotoxicity Assay to monitor cytotoxicity in HEK293 cells - 40 hour (AID 1224871); further: nearly all actives have a fitted effect of over 45% in size; further: potency means the concentration at half of the fitted maximal effect
Procedure, shortened: as §3

[7] = qHTS RealTime-Glo MT Cell Viability Assay in HEK293 cells - 16 hour (AID 1224872); further: nearly all actives have a fitted effect of over 50% in size; further: potency means the concentration at half of the fitted maximal effect
Procedure, shortened: as §2

[8] = qHTS RealTime-Glo MT Cell Viability Assay in HepG2 cells - 8 hour (AID 1224873); further: nearly all actives have a fitted effect of over 55% in size
Procedure, shortened: as §4

[9] = qHTS RealTime-Glo MT Cell Viability Assay in HEK293 cells - 40 hour (AID 1224874); details: RealTime-Glo luminescence; max response: stronger effect = lower value; further: nearly all actives have a fitted effect of over 50% in size; further: potency means the concentration at half of the fitted maximal effect
Procedure, shortened: (§5)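 Cells were seeded together with NanoLuc luciferase and a prosubstrate that viable cells reduce to a luciferase substrate. After a 5 h incubation at 37 C/5% CO2, compounds were added and luminescence was measured repeatedly during 40 h of treatment.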

[10] = A CellTox Green Cytotoxicity Assay to monitor cytotoxicity in HEK293 cells - 24 hour (AID 1224875); further: nearly all actives have a fitted effect of over 45% in size
Procedure, shortened: as §3

[11] = A CellTox Green Cytotoxicity Assay to monitor cytotoxicity in HepG2 cells - 16 hour (AID 1224876); further: nearly all actives have a fitted effect of over 45% in size
Procedure, shortened: (§6)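 Read-out is fluorescence of a cyanine dye excluded from live cells that stains DNA of dead HepG2 cells, with signal proportional to cytotoxicity. Plates were read at 0, 8, 16, 24, 32 and 40 h after compound addition.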

[12] = qHTS RealTime-Glo MT Cell Viability Assay in HepG2 cells - 32 hour (AID 1224877); further: nearly all actives have a fitted effect of over 55% in size
Procedure, shortened: as §1

[13] = A CellTox Green Cytotoxicity Assay to monitor cytotoxicity in HepG2 cells - 24 hour (AID 1224878); further: nearly all actives have a fitted effect of over 45% in size; further: potency means the concentration at half of the fitted maximal effect
Procedure, shortened: as §6

[14] = A CellTox Green Cytotoxicity Assay to monitor cytotoxicity in HepG2 cells - 40 hour (AID 1224879); further: nearly all actives have a fitted effect of over 40% in size; further: potency means the concentration at half of the fitted maximal effect
Procedure, shortened: as §6

[15] = qHTS RealTime-Glo MT Cell Viability Assay in HEK293 cells - 0 hour (AID 1224880); further: nearly all actives have a fitted effect of over 45% in size; further: potency means the concentration at half of the fitted maximal effect
Procedure, shortened: as §5

[16] = A CellTox Green Cytotoxicity Assay to monitor cytotoxicity in HEK293 cells - 32 hour (AID 1224881); further: nearly all actives have a fitted effect of over 40% in size; further: potency means the concentration at half of the fitted maximal effect
Procedure, shortened: as §3

[17] = A CellTox Green Cytotoxicity Assay to monitor cytotoxicity in HepG2 cells - 0 hour (AID 1224882); further: nearly all actives have a fitted effect of over 35% in size
Procedure, shortened: as §6

[18] = A CellTox Green Cytotoxicity Assay to monitor cytotoxicity in HepG2 cells - 32 hour (AID 1224883); further: nearly all actives have a fitted effect of over 50% in size; further: potency means the concentration at half of the fitted maximal effect
Procedure, shortened: as §6

[19] = A CellTox Green Cytotoxicity Assay to monitor cytotoxicity in HEK293 cells - 8 hour (AID 1224884); further: nearly all actives have a fitted effect of over 35% in size
Procedure, shortened: as §3

[20] = qHTS assay to identify small molecule agonists of the estrogen related receptor (ERR) signaling pathway from Tox21 library (AID 1224849; calls by dose curve; further: nearly all actives have a fitted effect of over 15% in size); details: ERR reporter cell line, ONE-Glo luciferase, 18 h; at 92.4 µM (top of the series)
Procedure, shortened: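 ERR cells, 6 h pre-incubation 37 C/5% CO2; cpd in DMSO pinned; 18 h 37 C; ONE-Glo added, 30 min RT; luminescence read. Agonist mode, qHTS.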

## Cc1cccnc1
[1]
  Potency: inactive
[2]
  outcome: inactive
[3]
  Potency: inactive
[4]
  outcome: inactive
[5]
  outcome: inactive
[6]
  Potency: inactive
[7]
  Potency: inactive
[8]
  outcome: inactive
[9]
  max response: -5.56% (inactive) and 0.742% (inactive)
[10]
  Potency: inactive
[11]
  Potency: inactive
[12]
  outcome: inactive
[13]
  Potency: inactive
[14]
  Potency: inactive
[15]
  Potency: inactive
[16]
  Potency: inactive
[17]
  outcome: inactive
[18]
  Potency: inactive
[19]
  outcome: inactive

## C=C(C)C(=O)O[C@H]1C[C@@H]2CC[C@@]1(C)C2(C)C
[1]
  Potency: 4.83 µM (active) and inactive
[2]
  outcome: inactive
[3]
  Potency: 15.4 µM (active) and inactive
[4]
  outcome: inactive
[5]
  outcome: inactive
[6]
  Potency: 12.2 µM (active) and inactive
[7]
  Potency: 15.4 µM (active) and inactive
[8]
  outcome: inactive
[9]
  Potency: 15.4 µM (active)
  max response: 2.39% (inactive)
[10]
  Potency: inactive
[11]
  Potency: inactive
[12]
  outcome: inactive
[13]
  Potency: 4.87 µM (active) and inactive
[14]
  Potency: 7.71 µM (active) and inactive
[15]
  Potency: inactive
[16]
  Potency: 10.9 µM (active) and inactive
[17]
  outcome: inactive
[18]
  Potency: 6.87 µM (active) and inactive
[19]
  outcome: inactive

## Cc1cccc(O)c1
[1]
  Potency: inactive
[2]
  outcome: inactive
[3]
  Potency: inactive
[4]
  outcome: inactive
[5]
  outcome: inactive
[6]
  Potency: inactive
[7]
  Potency: inactive
[8]
  outcome: inactive
[9]
  max response: 3.75% (inactive) and 3.48% (inactive)
[11]
  Potency: inactive
[12]
  outcome: inactive
[13]
  Potency: inactive
[14]
  Potency: inactive
[15]
  Potency: inactive
[16]
  Potency: inactive
[17]
  outcome: inactive
[18]
  Potency: inactive
[19]
  outcome: inactive

## OCC(CO)(CBr)CBr
[1]
  Potency: inactive
[20]
  activity change, positive = activation: 2.42% (inactive) and 0.192% (inactive)
[2]
  outcome: inactive
[3]
  Potency: inactive
[4]
  outcome: inactive
[5]
  outcome: inactive
[6]
  Potency: inactive
[7]
  Potency: inactive
[8]
  outcome: inactive
[9]
  max response: -5.13% (inactive) and 3.96% (inactive)
[10]
  Potency: inactive
[12]
  outcome: inactive
[13]
  Potency: inactive
[14]
  Potency: inactive
[15]
  Potency: inactive
[16]
  Potency: inactive
[17]
  outcome: inactive
[18]
  Potency: inactive
[19]
  outcome: inactive

## CCC(O)OCCCOC (stereo not drawn)
[1]
  Potency: inactive
[2]
  outcome: inactive
[3]
  Potency: inactive
[4]
  outcome: inactive
[5]
  outcome: inactive
[6]
  Potency: inactive
[7]
  Potency: inactive
[8]
  outcome: inactive
[9]
  max response: 1.35% (inactive) and 16.2% (inactive)
[10]
  Potency: inactive
[12]
  outcome: inactive
[13]
  Potency: inactive
[14]
  Potency: inactive
[15]
  Potency: inactive
[16]
  Potency: inactive
[17]
  outcome: inactive
[18]
  Potency: inactive
[19]
  outcome: inactive

## O=C(CC(C(=O)OC1CCCCC1)S(=O)(=O)O)OC1CCCCC1 (stereo not drawn)
[1]
  Potency: inactive
[2]
  outcome: inactive
[3]
  Potency: inactive
[4]
  outcome: inactive
[5]
  outcome: inactive
[6]
  Potency: inactive
[7]
  Potency: inactive
[8]
  outcome: inactive
[9]
  max response: 7.94% (inactive) and 16.6% (inactive)
[10]
  Potency: inactive
[11]
  Potency: inactive
[12]
  outcome: inactive
[13]
  Potency: inactive
[14]
  Potency: inactive
[15]
  Potency: inactive
[16]
  Potency: inactive
[17]
  outcome: inactive
[18]
  Potency: inactive
[19]
  outcome: inactive

## CC(C)CC(=O)CC(C)C
[1]
  Potency: inactive
[2]
  outcome: inactive
[3]
  Potency: inactive
[4]
  outcome: inactive
[5]
  outcome: inactive
[6]
  Potency: inactive
[7]
  Potency: inactive
[8]
  outcome: inactive
[9]
  max response: 3.78% (inactive) and -11.6% (inactive)
[10]
  Potency: inactive
[12]
  outcome: inactive
[13]
  Potency: inactive
[14]
  Potency: inactive
[15]
  Potency: inactive
[16]
  Potency: inactive
[17]
  outcome: inactive
[18]
  Potency: inactive
[19]
  outcome: inactive

## C[C@H]1C[C@@H]2[C@H]([C@@H](O)C[C@@]3(C)[C@H]2CC[C@]3(O)C(=O)CO)[C@@]2(C)C=CC(=O)C=C12
[1]
  Potency: inactive
[2]
  outcome: inactive
[4]
  outcome: inactive
[5]
  outcome: inactive
[6]
  Potency: inactive
[7]
  Potency: inactive
[8]
  outcome: inactive
[9]
  max response: -9.2% (inactive) and -9.81% (inactive)
[12]
  outcome: inactive
[13]
  Potency: inactive
[14]
  Potency: inactive
[15]
  Potency: 7.76 µM (active) and 8.49 µM (active)
[16]
  Potency: inactive
[17]
  outcome: inactive
[18]
  Potency: inactive
[19]
  outcome: inactive

## O=C(Oc1ccccc1)c1ccccc1
[1]
  Potency: inactive
[2]
  outcome: inactive
[4]
  outcome: inactive
[5]
  outcome: inactive
[6]
  Potency: inactive
[7]
  Potency: inactive
[8]
  outcome: inactive
[9]
  max response: -9.85% (inactive) and 1.19% (inactive)
[11]
  Potency: inactive
[12]
  outcome: inactive
[13]
  Potency: inactive
[14]
  Potency: inactive
[15]
  Potency: inactive
[16]
  Potency: inactive
[17]
  outcome: inactive
[18]
  Potency: inactive
[19]
  outcome: inactive

## O=C(O)c1ccccc1C(c1ccc(O)cc1)c1ccc(O)cc1
[1]
  Potency: inactive
[2]
  outcome: inactive
[3]
  Potency: inactive
[4]
  outcome: inactive
[5]
  outcome: inactive
[6]
  Potency: inactive
[7]
  Potency: inactive
[8]
  outcome: inactive
[9]
  max response: 2.57% (inactive) and 12.8% (inactive)
[12]
  outcome: inactive
[13]
  Potency: inactive
[14]
  Potency: inactive
[15]
  Potency: inactive
[16]
  Potency: inactive
[17]
  outcome: inactive
[18]
  Potency: inactive
[19]
  outcome: inactive

## CC[C@H](C)C(=O)O[C@H]1C[C@@H](C)C=C2C=C[C@H](C)[C@H](CC[C@@H]3C[C@@H](O)CC(=O)O3)[C@H]21
[1]
  Potency: inactive
[2]
  outcome: inactive
[4]
  outcome: inactive
[5]
  outcome: inactive
[6]
  Potency: inactive
[7]
  Potency: inactive
[8]
  outcome: inactive
[9]
  max response: -8.74% (inactive) and -19.2% (inactive)
[10]
  Potency: inactive
[12]
  outcome: inactive
[13]
  Potency: 24.9 µM (active) and 10.7 µM (active)
[14]
  Potency: 7.01 µM (active) and 21.8 µM (active) and 9.52 µM (active)
[15]
  Potency: inactive
[16]
  Potency: inactive
[17]
  outcome: inactive
[18]
  Potency: 11.1 µM (active) and 17.3 µM (active) and 9.52 µM (active)
[19]
  outcome: inactive
